Experimental data taken from PubChem BioAssay.
Activity calls are given as the source filed them. Unless noted, no rule for the calls is given here.

Experiments:
[1] = test system: Wnt5a (protein binding on small-molecule microarray); experiment: small molecules binding Wnt5a protein – biophysical, small-molecule microarray, 635/667 nm fluorescence, primary screen (AID 1142); conditions: 635 nm fluorescence, higher = more signal;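 also: fluorescence read at 667 nm with signal to noise per printed feature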
[2] = ATP-based viability of Huh7 replicon cells – cell-based, CellTiter-Glo luminescence, basal, 48 h, cytotoxicity control for HCV replication inhibitor project, primary screen (AID 1143); conditions: higher = more signal, called active from +8 up or from −8 down;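 also: Huh7 hepatoma cells carrying a hepatitis C replication reporter with no stimulus; test concentration not given here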
[3] = Pseudomonas biofilm growth suppression – PAO1 strain, BacTiter-Glo luminescence, LB-PBS, primary screen (AID 1144); conditions: P. aeruginosa PAO1 biofilm, 12 h, higher = more signal
[4] = basal CRE-LacZ reporter activity in PC12 – cell-based, unstimulated, primary screen (AID 1145); conditions: no forskolin, luminescence, 4.5 h, higher = more signal, called active from +8 up or from −8 down
[5] = forskolin-driven CRE-LacZ activity in PC12 – cell-based, CRE-LacZ reporter, forskolin-stimulated, primary screen (AID 1146); conditions: luminescence, 4.5 h, higher = more signal, called active from +8 up or from −8 down;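 also: PC12 cells with 6xCRE LacZ reporter stimulated by forskolin 10 µM; beta-galactosidase reporter signal reflecting CREB driven transcription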
[6] = biological target: Streptavidin (Streptomyces avidinii) (UniProt P22629); experiment: compounds binding control protein streptavidin – biophysical, small-molecule microarray, 635/667 nm fluorescence, artefact control for SMM compound annotation, primary screen (AID 1147); conditions: higher = more signal;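 also: signal reflects streptavidin binding to arrayed compounds as a control protein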
Streptavidin (Streptomyces avidinii), sequence (P22629 whole entry, looked up): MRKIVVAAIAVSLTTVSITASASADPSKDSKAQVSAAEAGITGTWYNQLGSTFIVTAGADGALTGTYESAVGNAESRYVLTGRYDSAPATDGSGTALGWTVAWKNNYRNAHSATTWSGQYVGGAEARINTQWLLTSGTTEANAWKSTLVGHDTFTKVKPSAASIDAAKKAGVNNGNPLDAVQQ

[7] = probe aInhba binding on compound microarray – biochemical, small-molecule microarray, 635/667 nm fluorescence, primary screen (AID 1148); conditions: higher = more signal;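 also: score merges 667nm spot fluorescence with signal-to-noise for antibody binding to printed compounds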
Torsin-1A (Homo sapiens) [8] = biological target: Torsin-1A (Homo sapiens) (UniProt O14656); experiment: TOR1A wild-type binding on microarray – cell lysate, small-molecule microarray, lysate, 635/667 nm, primary screen (AID 1149); conditions: COS7 hTOR1A-WT lysate, 635 nm fluorescence, higher = more signal
Torsin-1A (Homo sapiens), sequence (O14656 whole entry, looked up): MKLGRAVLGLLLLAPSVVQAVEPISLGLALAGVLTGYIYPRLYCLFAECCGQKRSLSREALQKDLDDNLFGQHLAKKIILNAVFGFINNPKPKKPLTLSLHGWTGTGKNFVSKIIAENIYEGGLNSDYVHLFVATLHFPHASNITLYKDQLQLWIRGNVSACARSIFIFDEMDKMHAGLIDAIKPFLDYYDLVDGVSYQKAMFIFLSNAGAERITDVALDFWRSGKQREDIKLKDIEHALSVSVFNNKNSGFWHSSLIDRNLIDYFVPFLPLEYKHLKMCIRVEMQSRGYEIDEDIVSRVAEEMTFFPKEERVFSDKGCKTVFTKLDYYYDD

Torsin-1A (Homo sapiens) [9] = biological target: Torsin-1A (Homo sapiens) (UniProt O14656); experiment: torsin A mutant lysate binding on microarrays – cell lysate, small-molecule microarray, COS7 lysate, 635/667 nm fluorescence, primary screen (AID 1150); conditions: COS7 hTOR1A mutant lysate, 635 nm fluorescence, higher = more signal;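 also: score pools 667 nm emission and signal to noise measuring lysate protein binding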
[10] = test system: Sonic hedgehog protein (Shh); experiment: Sonic hedgehog microarray binding compounds – biochemical, small-molecule microarray, 635/667 nm fluorescence, primary screen (AID 1151); conditions: 635 nm fluorescence, higher = more signal;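 also: Shh protein binding to compounds spotted on small-molecule microarray slides; score combines spot fluorescence intensity with signal-to-noise across triplicate slides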
[11] = optical density shifts of acrAB sulA E. coli – strain DRC41, OD650, 48 h, E. coli filamentation inducer project, primary screen (AID 1152); conditions: higher = more signal, called active from +8 up or from −8 down;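 also: E. coli MC1000 strain DRC41 lacking acrAB efflux pump and sulA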
[12] = probe aLefty1 binding on compound microarray – biochemical, small-molecule microarray, 635/667 nm fluorescence, primary screen (AID 1153); conditions: higher = more signal;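 also: score merges spot fluorescence with signal-to-noise ratio from the scanned slide images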
[13] = plasmodial surface anion channel blockers, osmotic lysis – cell-based, P. falciparum Indochina, OD700, 1 h, primary screen (AID 1154); conditions: P. falciparum Indochina infected RBC osmotic lysis, higher = more signal, called active from +8 up or from −8 down
[14] = plasmodial surface anion channel blockers, osmotic lysis – cell-based, P. falciparum Indochina, OD700, 2 h, primary screen (AID 1155);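 also: lysis reports solute entry through the parasite surface anion channel PSAC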; conditions: P. falciparum Indochina infected erythrocytes, higher = more signal, called active from +8 up or from −8 down
[15] = changes in parasitized red cell lysis, either direction – P. falciparum Indochina, OD700, 3 h, PSAC antagonist project, primary screen (AID 1156); conditions: P. falciparum-infected erythrocytes, osmotic lysis, higher = more signal, called active from +8 up or from −8 down
[16] = plasmodial surface anion channel blockers, osmotic lysis – cell-based, P. falciparum Indochina, OD700, 18 h, primary screen (AID 1157); conditions: P. falciparum Indochina infected erythrocytes, osmotic lysis OD700, 18 h; higher = more signal, called active from +8 up or from −8 down
[17] = S6 kinase pathway phospho-S6 level changes – cell-based, A549, cytoblot, luminescence, serum-stimulated, primary screen (AID 1158); conditions: 5 h, higher = more signal;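 also: serum-stimulated A549 lung adenocarcinoma cells; signal is phosphorylated S6 detected by cytoblot immunostaining with HRP secondary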
[18] = biological target: NADPH oxidase 2 (Homo sapiens) (UniProt P04839); experiment: compounds shifting NOX2 Amplex Red fluorescence – cell-based, HEK293-NOX2, PMA-stimulated, NOX inhibitor project, primary screen (AID 1159); conditions: 45 min, higher = more signal, called active from +8 up or from −8 down; also: test concentration not given here
NADPH oxidase 2 (Homo sapiens), sequence (P04839 whole entry, looked up): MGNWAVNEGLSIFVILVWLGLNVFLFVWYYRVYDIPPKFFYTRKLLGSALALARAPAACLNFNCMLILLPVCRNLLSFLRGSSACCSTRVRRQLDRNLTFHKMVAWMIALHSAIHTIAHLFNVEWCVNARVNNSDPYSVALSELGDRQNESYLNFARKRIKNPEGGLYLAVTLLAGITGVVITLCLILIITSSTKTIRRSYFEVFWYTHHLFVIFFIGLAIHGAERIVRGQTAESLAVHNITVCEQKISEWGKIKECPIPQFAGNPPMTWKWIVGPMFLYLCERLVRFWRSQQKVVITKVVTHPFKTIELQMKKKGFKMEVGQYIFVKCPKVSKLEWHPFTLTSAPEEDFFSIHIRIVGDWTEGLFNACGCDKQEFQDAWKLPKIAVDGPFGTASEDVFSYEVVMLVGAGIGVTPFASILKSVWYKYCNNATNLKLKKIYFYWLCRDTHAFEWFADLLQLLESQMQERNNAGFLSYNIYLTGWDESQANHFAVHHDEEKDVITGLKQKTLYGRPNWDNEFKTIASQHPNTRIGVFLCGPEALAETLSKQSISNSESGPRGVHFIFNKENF

[19] = biological target: NADPH oxidase 4 (Homo sapiens) (UniProt Q9NPH5); experiment: compounds shifting NOX4 Amplex Red fluorescence – cell-based, HEK293-NOX4, tetracycline-induced, NOX inhibitor project, primary screen (AID 1160); conditions: HEK293-NOX4, Amplex Red H2O2 fluorescence, 45 min; higher = more signal, called active from +8 up or from −8 down
NADPH oxidase 4 (Homo sapiens), sequence (Q9NPH5 whole entry, looked up): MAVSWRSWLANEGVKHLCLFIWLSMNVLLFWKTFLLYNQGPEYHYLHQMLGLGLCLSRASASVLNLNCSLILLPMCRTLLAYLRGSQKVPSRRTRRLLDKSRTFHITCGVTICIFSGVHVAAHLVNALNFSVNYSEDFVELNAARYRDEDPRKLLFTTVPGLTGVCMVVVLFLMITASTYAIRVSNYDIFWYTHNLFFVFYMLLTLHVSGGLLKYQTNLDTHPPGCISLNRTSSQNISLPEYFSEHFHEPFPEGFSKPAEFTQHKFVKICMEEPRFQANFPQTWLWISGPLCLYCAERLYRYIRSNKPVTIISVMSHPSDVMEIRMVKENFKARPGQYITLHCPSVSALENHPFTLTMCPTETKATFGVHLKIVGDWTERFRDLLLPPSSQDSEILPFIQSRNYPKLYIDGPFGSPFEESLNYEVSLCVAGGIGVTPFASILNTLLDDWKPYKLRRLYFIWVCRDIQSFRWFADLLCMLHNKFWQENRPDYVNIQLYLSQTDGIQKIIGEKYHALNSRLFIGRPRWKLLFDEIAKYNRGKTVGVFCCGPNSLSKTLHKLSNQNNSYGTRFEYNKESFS

[20] = biological target: NADPH oxidase 5 (Homo sapiens) (UniProt Q96PH1); experiment: compounds shifting NOX5 Amplex Red fluorescence – cell-based, HEK293-NOX5, NOX inhibitor project, primary screen (AID 1161); conditions: HEK293-NOX5, ionomycin, 45 min, higher = more signal
NADPH oxidase 5 (Homo sapiens), sequence (Q96PH1 whole entry, looked up): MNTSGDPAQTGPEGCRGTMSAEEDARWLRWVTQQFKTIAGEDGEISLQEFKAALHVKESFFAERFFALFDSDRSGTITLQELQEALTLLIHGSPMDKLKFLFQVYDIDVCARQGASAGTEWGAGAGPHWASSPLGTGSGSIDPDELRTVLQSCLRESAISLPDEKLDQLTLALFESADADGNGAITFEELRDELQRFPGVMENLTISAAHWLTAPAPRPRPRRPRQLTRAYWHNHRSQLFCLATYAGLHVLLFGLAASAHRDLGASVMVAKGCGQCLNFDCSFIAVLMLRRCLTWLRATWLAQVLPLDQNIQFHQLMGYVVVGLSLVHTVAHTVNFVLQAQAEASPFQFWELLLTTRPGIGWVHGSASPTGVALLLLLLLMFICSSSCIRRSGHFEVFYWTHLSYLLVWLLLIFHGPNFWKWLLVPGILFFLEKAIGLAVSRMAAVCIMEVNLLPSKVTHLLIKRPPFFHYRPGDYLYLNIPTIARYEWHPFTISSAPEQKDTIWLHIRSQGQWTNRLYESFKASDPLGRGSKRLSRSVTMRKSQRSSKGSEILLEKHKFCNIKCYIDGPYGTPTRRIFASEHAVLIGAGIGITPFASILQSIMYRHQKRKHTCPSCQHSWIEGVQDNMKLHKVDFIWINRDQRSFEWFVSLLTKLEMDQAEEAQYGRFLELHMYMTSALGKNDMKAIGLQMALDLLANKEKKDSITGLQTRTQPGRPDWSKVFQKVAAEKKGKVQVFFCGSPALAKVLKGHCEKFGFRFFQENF

Row | SMILES | composite z-score [1] | z-score [2] | z-score [3] | z-score [4] | z-score [5] | composite z-score [6] | composite z-score [7] | composite z-score (Torsin-1A (Homo sapiens) [8]) | composite z-score (Torsin-1A (Homo sapiens) [9]) | composite z-score [10] | z-score [11] | composite z-score [12] | z-score [13] | z-score [14] | z-score [15] | z-score [16] | z-score [17] | z-score [18] | z-score [19] | z-score [20]
1 | CC(C)N1C(=O)C[C@@](C(=O)NCCN2CCOCC2)(c2ccc([N+](=O)[O-])cc2)[C@H]1c1ccc(CO)cc1 | -0.182 | -2.94 (inactive) | -1.4 (inactive) | -0.295 (inactive) | 0.668 (inactive) | -0.919 | -0.154 | -2.27 | 1.04 | -1.1 | 0.344 (inactive) | -0.832 | 1.63 (inactive) | -0.0494 (inactive) | 1.53 (inactive) | 0.35 (inactive) | 0.265 | -0.54 (inactive) | -0.685 (inactive) | -2.46
2 | COC(=O)[C@@]1(Cc2ccc(F)cc2)[C@H]2c3cc(C(=O)N(C)C)n(C)c3C[C@H]2CN1C(=O)c1ccccc1 | 0.418 | -0.771 (inactive) | -0.259 (inactive) | 0.0007 (inactive) | -0.339 (inactive) | 0.069 | 0.395 | -0.0772 | 0.814 | -0.34 | -1.18 (inactive) | 0.113 | 0.404 (inactive) | 0.149 (inactive) | -0.898 (inactive) | 0.545 (inactive) | -0.8 | 0.323 (inactive) | -0.0748 (inactive) | -0.552
3 | CCCCCC1=C2CNC(Cc3ccccc3)(C(=O)OC)C=C2C(C)C1=O (stereo not given) | -0.176 | -1.49 (inactive) | 0.949 (inactive) | 0.4 (inactive) | 2.19 (inactive) | 0.0482 | 0.222 | -0.88 | 0.154 | -0.695 | -1.76 (inactive) | 0.568 | 2.16 (inactive) | -0.21 (inactive) | 1.04 (inactive) | 0.422 (inactive) | -0.275 | -0.733 (inactive) | -3.5 (inactive) | -3
4 | CN(C)c1ccc(C(O)C2C=CC3C(=O)N(Cc4ccccc4)C(=O)C3N2n2cnnc2)cc1 (stereo not given) | -0.347 | 0.166 (inactive) | -1.85 (inactive) | -1.09 (inactive) | -0.607 (inactive) | 0.143 | -0.149 | 0.131 | -0.243 | -0.11 | 1.3 (inactive) | -0.115 | 0.0651 (inactive) | -0.318 (inactive) | 0.747 (inactive) | -0.553 (inactive) | 1.02 | 0.683 (inactive) | -0.524 (inactive) | 0.36
5 | COCCCN1C(=O)[C@@]2(c3ccc([N+](=O)[O-])cc3)CC(=O)N(CC34CC5CC(CC(C5)C3)C4)[C@@H]2c2ccc(CO)cc21 | -0.15 | -0.636 (inactive) | -0.453 (inactive) | -1.32 (inactive) | -0.556 (inactive) | 0.135 | -0.138 | -0.323 | -0.0458 | 0.791 | 0.172 (inactive) | -0.298 | -0.409 (inactive) | 0.28 (inactive) | 1.48 (inactive) | 0.0583 (inactive) | 0.261 | 0.307 (inactive) | 0.183 (inactive) | 0.482
6 | COC(=O)[C@@]1(Cc2ccc(OC)cc2)[C@H]2c3cc(C(=O)N4CCCC4)n(Cc4ccc(Cl)c(C(F)(F)F)c4)c3C[C@H]2CN1C(=O)c1ccccc1 | 0.344 | -3.32 (inactive) | 0.237 (inactive) | 0.0143 (inactive) | -0.218 (inactive) | 1.59 | 0.728 | 0.557 | 1.28 | -0.152 | -0.557 (inactive) | 1.19 | 1.24 (inactive) | -0.382 (inactive) | -0.397 (inactive) | -1.17 (inactive) | 2.85 | 0.449 (inactive) | 1.28 (inactive) | -4.74
7 | CCCCCCc1nc(-c2ccc(-c3ccc(Cl)c(Cl)c3)o2)cc2c1[Si](C(C)C)(C(C)C)OC2 | -0.905 | -5.45 (inactive) | -1.51 (inactive) | -0.621 (inactive) | 1.29 (inactive) | -1.24 | -0.261 | -1.83 | -0.526 | -0.583 | 0.615 (inactive) | -0.193 | 3.45 (inactive) | 0.259 (inactive) | 0.78 (inactive) | -0.84 (inactive) | 1.6 | -5.23 (inactive) | -4.25 (inactive) | -7.11
8 | C=CCOC(=O)[C@H]1[C@@H]2C(=O)O[C@@H](c3ccccc3)[C@@H](c3ccccc3)N2[C@@H](c2ccc(OCCOC(=O)[C@H]3C[C@H]4C(=O)N[C@@H](CC(C)C)C(=O)N4[C@H]3c3ccc(O)cc3)cc2)[C@]12C(=O)Nc1ccccc12 | 0.809 | -0.351 (inactive) | -1.22 (inactive) | -0.26 (inactive) | 0.146 (inactive) | 0.137 | 0.0544 | 0.739 | 1.18 | 2.06 | 0.324 (inactive) | 0.13 | 1.64 (inactive) | 0.998 (inactive) | 3.83 (inactive) | 0.964 (inactive) | 0.758 | 1.2 (inactive) | 0.776 (inactive) | 1.4
9 | C=C(COC)C(=O)CC[C@@H](OC(C)=O)c1ccccc1OCCO | 0.866 | -2.43 (inactive) | -0.787 (inactive) | 1.54 (inactive) | 8.39 (active) | -0.507 | -0.0403 | 0.135 | 1.05 | 2.32 | 0.929 (inactive) | -0.152 | 1.73 (inactive) | -0.91 (inactive) | -0.0421 (inactive) | -1.95 (inactive) | 0.846 | -1.51 (inactive) | 0.146 (inactive) | -1.38
